# Measured values published in PubChem BioAssay (EPA / NIEHS).
# Results filed as inconclusive are left out. Calls of active or inactive are those of the source. How the source made its calls: active means hit-call score of the fitted dose curve at least 0.9, where 1 is the maximum; inconclusive means response in the unintended direction; inactive means score below 0.9.
# Experiments:
# [1] = tested on: rat Monoamine Oxidase, MAO-A, Central (MAOAC), gene 29253; test: NVS_ENZ_rMAOAC: NovaScreen (NVS) Enzymatic Assay for rat Monoamine Oxidase, MAO-A, Central (MAOAC) (AID 2283243);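 further: potency refers to inhibition seen as signal drop below DMSO baseline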
# In short: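 Rat brain tissue extract served as the cell-free enzyme source; activity was measured by radiometric scintillation counting 1.5 hours after compound addition. Loss of signal relative to DMSO baseline indicated inhibition; primary screen at 25 uM in duplicate.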
# [2] = target: guinea pig Opioid, Kappa 1 Receptor (OpiateK), OPRK1 (gene 100135587) (UniProt P41144); test: NVS_GPCR_gOpiateK: NovaScreen (NVS) G Protein-Coupled Receptor Assay for guinea pig Opioid, Kappa 1 Receptor (OpiateK) (AID 2283252);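 further: radioligand displacement from kappa opioid receptor in guinea pig cerebellar membranes; active means reduced radioligand binding relative to DMSO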
# guinea pig Opioid, Kappa 1 Receptor (OpiateK), OPRK1 (gene 100135587), sequence (P41144 whole entry, looked up): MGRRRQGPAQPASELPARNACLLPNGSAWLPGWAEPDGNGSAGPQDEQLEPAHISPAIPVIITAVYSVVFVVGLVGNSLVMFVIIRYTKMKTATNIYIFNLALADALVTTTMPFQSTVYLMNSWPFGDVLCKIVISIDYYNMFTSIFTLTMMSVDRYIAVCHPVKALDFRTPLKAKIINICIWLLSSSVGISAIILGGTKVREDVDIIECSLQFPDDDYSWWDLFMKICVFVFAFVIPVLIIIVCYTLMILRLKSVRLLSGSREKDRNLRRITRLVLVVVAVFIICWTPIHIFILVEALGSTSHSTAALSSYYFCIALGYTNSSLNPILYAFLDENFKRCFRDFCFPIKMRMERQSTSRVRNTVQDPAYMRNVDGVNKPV
# In short: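 Signal is scintillation counts of filter-trapped radioligand bound to guinea pig cerebellar membrane receptor, measured 2 hours post-dosing. Activity is loss of binding versus DMSO, first at 25 uM in duplicate, then as concentration series for actives.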
# [3] = target: human Adenosine A2a Receptor (AdoRA2a), ADORA2A (gene 135) (UniProt P29274); test: NVS_GPCR_hAdoRA2a: NovaScreen (NVS) G Protein-Coupled Receptor Assay for human Adenosine A2a Receptor (AdoRA2a) (AID 2283256)
# human Adenosine A2a Receptor (AdoRA2a), ADORA2A (gene 135), sequence (P29274 whole entry, looked up): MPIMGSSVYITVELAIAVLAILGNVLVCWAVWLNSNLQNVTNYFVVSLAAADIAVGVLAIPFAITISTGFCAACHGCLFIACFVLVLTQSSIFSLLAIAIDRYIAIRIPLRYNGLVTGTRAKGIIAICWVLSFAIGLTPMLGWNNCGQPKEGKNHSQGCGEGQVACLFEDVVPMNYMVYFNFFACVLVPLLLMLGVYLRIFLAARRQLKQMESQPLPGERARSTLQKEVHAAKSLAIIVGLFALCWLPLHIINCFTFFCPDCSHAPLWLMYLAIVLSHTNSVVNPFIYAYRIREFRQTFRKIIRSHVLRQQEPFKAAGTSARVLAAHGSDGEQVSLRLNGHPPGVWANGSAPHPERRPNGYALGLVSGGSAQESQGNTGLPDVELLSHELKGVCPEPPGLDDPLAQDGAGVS
# In short: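 Cell-free radioligand binding on membranes from HEK293 expressing the receptor; competitive displacement read 1.5 h after dosing by filter-based scintillation counting. Primary screen in duplicate at 25 uM; actives followed in concentration series, with DMSO as baseline.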
smiles,measurement,setting,value
Oc1cccc(-c2ccccc2)c1,AC50,[1],10.9 µM (active)
N#CCCC(Br)(C#N)CBr (stereo not drawn),outcome,[2],inactive
Cc1cccc(OP(=O)(Oc2cccc(C)c2)Oc2cccc(C)c2)c1,outcome,[3],inactive
